Data as given in PubChem BioAssay.
A number with no mark means an inactive call. Unless noted, the rule behind the calls is not given here.

assay: cell viability in Huh7 cells, primary screen, cytotoxicity control for HCV replication inhibitor project, CellTiter-Glo luminescence, basal, 48 h (AID 1143); settings: Huh7 HCV replicon, higher = more signal, called active from +8 up or from −8 down;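 note: Huh7 hepatoma cells carrying a hepatitis C replication reporter with no stimulus; test concentration not given here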

| SMILES | z-score |
| --- | --- |
| C=C(CCCC)/C(=C/C[C@H](OC(C)=O)c1cccc(OCCO)c1)c1cc(C(=O)OC)ccc1OC | -0.845 |
| CN(C)CCCC[C@@H]1NC(=O)[C@@H]2C[C@H](C(=O)NCc3ccc(F)cc3)[C@H](c3ccc(O)cc3)N2C1=O | 0.0109 |
| C=CCNC(=O)[C@@H]1[C@H]2C(=O)O[C@H](c3ccccc3)[C@H](c3ccccc3)N2[C@H](c2ccccc2OCCO)[C@@]12C(=O)N(C(=O)OCCOC)c1ccc(C#CCCO)cc12 | -3.34 |
| C=CCC(OC(C)=O)[C@@H]1[C@@H](N(Cc2cc3ccccc3o2)C(=O)c2ccc(-c3ccccc3)cc2)c2cc(OCCCO)ccc2N1C(=O)c1ccc2ccccc2n1 (stereo partly specified) | 0.214 |
| COc1ccc(C#Cc2ccc3c(c2)[C@]2(C(=O)N3)[C@H](C(=O)Nc3nc4ccccc4s3)[C@H]3C(=O)O[C@H](c4ccccc4)[C@H](c4ccccc4)N3[C@@H]2c2ccc(OCCO)cc2)cc1 | -0.974 |
| C=CCC(OC(C)=O)[C@@H]1[C@@H](N(Cc2cc3ccccc3o2)C(=O)Cc2ccc(OC)cc2)c2cc(OCCCO)ccc2N1C(=O)Cc1ccc(OC)cc1 (stereo partly specified) | -1.17 |
| COCCOC(=O)N1C(=O)[C@@]2(c3cc(C#CC4(O)CCCCCC4)ccc31)[C@H](C(=O)NC[C@H](O)c1ccccc1)[C@H]1C(=O)O[C@H](c3ccccc3)[C@H](c3ccccc3)N1[C@@H]2c1ccc(O)cc1 | -0.622 |
| Cc1c(NC(=O)/C(C#N)=C/c2ccc(Cl)cc2)c(=O)n(-c2ccccc2)n1C | -1.62 |
| CCCC=C(CCC)[C@@H](NS(=O)(=O)c1ccc(Cl)cc1)c1ccccc1 | -2.29 |
| CN(C)CCCNC(=O)[C@@]1(Cc2ccccc2I)c2ccccc2C(=O)N(Cc2ccccc2)[C@H]1c1ccc(CO)cc1 | -5.58 |
| CCOC(=O)C[C@H]1[C@H](OC(=O)c2ccc(-c3ccccc3)cc2)[C@@H](NC(=O)c2ccc3ccccc3c2)c2cc(OCCCO)ccc2N1C(=O)c1ccccc1 | -0.433 |
| C=C(CCCC)C(=O)CC[C@H](OC(=O)c1cccnc1)c1ccc(CO)o1 | 0.0536 |
| COc1ccc(C#Cc2ccc3c(c2)[C@]2(C(=O)N3)[C@H](c3ccc(OCCO)cc3)N3[C@H](c4ccccc4)[C@H](c4ccccc4)OC(=O)[C@H]3[C@@H]2C(=O)O)cc1 | -5.01 |
| COC(=O)[C@@]1(Cc2ccc(F)cc2)[C@H]2c3cc(C(=O)N(C)C)n(CCN4CCOCC4)c3C[C@H]2CN1C(=O)c1ccccc1 | -1.02 |
| CCCC[C@@H]1C[C@H]1[C@@H](NC(=O)c1ccc(C(F)(F)F)cc1)c1ccc(C(=O)OC)cc1 | -2.9 |
| COC(=O)[C@@]1(Cc2ccccc2)[C@@H]2[C@@H](CC(=O)[C@H]2CC(=O)C(=O)N(C)C)CN1C(=O)c1ccccc1 | -0.0162 |
| COC(=O)[C@@]1(Cc2ccc(OC)cc2)[C@H]2c3cc(C(=O)N4CCCC4)n(CCc4ccc(OC)c(Br)c4)c3C[C@H]2CN1C(=O)c1ccccc1 | -0.0564 |
| O=C1NC(=O)C2C1C=CC(C(O)c1cccc(O)c1)N2Nc1ccc(Cl)cc1Cl (stereo unspecified) | -1.08 |
| C=C(COC)C(=O)CC[C@@H](OC(C)=O)c1ccc(OCCO)cc1 | -0.354 |

assay: P. aeruginosa biofilm formation inhibitors, primary screen, PAO1 strain, BacTiter-Glo luminescence, LB-PBS (AID 1144); settings: 12 h, higher = more signal

| SMILES | z-score |
| --- | --- |
| CCCCN1CC=CC23O[C@@H]4C=CCOC(=O)[C@@H]4[C@H]2C(=O)N(CCO)[C@@H]3C1=O (stereo partly specified) | 1.1 |
| C=CC[C@@]12N=C(c3ccc(OCCCO)cc3)O[C@@H]1c1ccccc1N(Cc1ccccc1)C2=O | 0.519 |
| COCCOC(=O)N1C(=O)[C@@]2(c3cc(C#CCC(C(=O)OC)C(=O)OC)ccc31)[C@H](C(N)=O)[C@H]1C(=O)O[C@H](c3ccccc3)[C@H](c3ccccc3)N1[C@@H]2c1ccc(OCCO)cc1 | -0.224 |
| CCOC(=O)C1=C(C(=O)OCC)N(S(=O)(=O)CC[Si](C)(C)C)[C@H](c2ccccc2)CC1 | 0.338 |
| COC(=O)C1=CC(CCCO)=CC(c2ccc(CN3CCCC3)cc2)N(Cc2sc3ccccc3c2Cl)C=C1C(=O)OC (stereo unspecified) | -0.782 |
| C=CCNC(=O)[C@@H]1[C@H]2C(=O)O[C@H](c3ccccc3)[C@H](c3ccccc3)N2[C@H](c2ccc(O)cc2)[C@@]12C(=O)Nc1ccc(C#CC3(O)CCCCCC3)cc12 | -0.817 |
| NC(=O)NCC#Cc1ccc2c(c1)[C@]1(C(=O)N2)[C@H](C(=O)Nc2nc3ccccc3s2)[C@H]2C(=O)O[C@H](c3ccccc3)[C@H](c3ccccc3)N2[C@@H]1c1ccc(OCCO)cc1 | -1.02 |
| COCCOC(=O)N1C(=O)[C@@]2(c3cc(C#CC4(O)CCCCCC4)ccc31)[C@H](c1ccccc1OCCO)N1[C@H](c3ccccc3)[C@H](c3ccccc3)OC(=O)[C@H]1[C@@H]2C(=O)N1CCCCCCC1 | -0.977 |
| COCCOC(=O)N1C(=O)[C@@]2(c3cc(C#CCCO)ccc31)[C@H](C(=O)N1CCc3cc(OC)c(OC)cc3C1)[C@H]1C(=O)O[C@H](c3ccccc3)[C@H](c3ccccc3)N1[C@@H]2c1ccccc1OCCO | -0.652 |
| [N-]=[N+]=NCc1ccccc1[C@H]1OC(c2ccc(OCCCO)cc2)=N[C@@]1(Cc1ccccc1)C(=O)N1CCOCC1 | -0.78 |
| C=CCOC(=O)[C@H]1[C@@H]2C(=O)O[C@@H](c3ccccc3)[C@@H](c3ccccc3)N2[C@@H](c2ccc(OCCOC(=O)[C@@H]3C[C@@H]4C(=O)N[C@@H](CC(C)C)C(=O)N4[C@@H]3c3ccc(O)cc3)cc2)[C@]12C(=O)Nc1ccc(I)cc12 | -1.3 |
| COCCOC(=O)N1C(=O)[C@@]2(c3cc(C#CCC(C(=O)OC)C(=O)OC)ccc31)[C@H](C(=O)N1CCc3cc(OC)c(OC)cc3C1)[C@H]1C(=O)O[C@H](c3ccccc3)[C@H](c3ccccc3)N1[C@@H]2c1ccc(O)cc1 | 0.0314 |
| O=C1c2ccccc2[C@@]2(Cc3ccccc3N(Cc3ccccc3)C2=O)[C@H](c2ccc(CO)cc2)N1Cc1ccccc1 | -0.124 |
| CN(C)CCCC[C@@H]1NC(=O)[C@@H]2C[C@H](C(=O)NCCCCCCNC(=O)CS)[C@H](c3cccc(OCCO)c3)N2C1=O | -0.332 |
| CCCC[C@H]1OB(O)C[C@H]2C1=C(COC)C[C@H]1C(=O)C=CC(=O)[C@H]12 | -0.229 |
| C=C(/C(=C/C[C@@H](OC(C)=O)c1ccccc1OCCO)c1cc(C(=O)OC)ccc1OC)C(C)C | 0.217 |

| SMILES | z-score |
| --- | --- |
| C=C(CCCC)/C(=C/C[C@H](OC(C)=O)c1cccc(OCCO)c1)c1cc(C(=O)OC)ccc1OC | 0.0689 |
| CN(C)CCCC[C@@H]1NC(=O)[C@@H]2C[C@H](C(=O)NCc3ccc(F)cc3)[C@H](c3ccc(O)cc3)N2C1=O | -0.886 |
| C=CCNC(=O)[C@@H]1[C@H]2C(=O)O[C@H](c3ccccc3)[C@H](c3ccccc3)N2[C@H](c2ccccc2OCCO)[C@@]12C(=O)N(C(=O)OCCOC)c1ccc(C#CCCO)cc12 | -0.976 |
| C=CCC(OC(C)=O)[C@@H]1[C@@H](N(Cc2cc3ccccc3o2)C(=O)c2ccc(-c3ccccc3)cc2)c2cc(OCCCO)ccc2N1C(=O)c1ccc2ccccc2n1 (stereo partly specified) | -0.115 |
| COc1ccc(C#Cc2ccc3c(c2)[C@]2(C(=O)N3)[C@H](C(=O)Nc3nc4ccccc4s3)[C@H]3C(=O)O[C@H](c4ccccc4)[C@H](c4ccccc4)N3[C@@H]2c2ccc(OCCO)cc2)cc1 | -0.953 |
| C=CCC(OC(C)=O)[C@@H]1[C@@H](N(Cc2cc3ccccc3o2)C(=O)Cc2ccc(OC)cc2)c2cc(OCCCO)ccc2N1C(=O)Cc1ccc(OC)cc1 (stereo partly specified) | 0.0258 |
| COCCOC(=O)N1C(=O)[C@@]2(c3cc(C#CC4(O)CCCCCC4)ccc31)[C@H](C(=O)NC[C@H](O)c1ccccc1)[C@H]1C(=O)O[C@H](c3ccccc3)[C@H](c3ccccc3)N1[C@@H]2c1ccc(O)cc1 | 0.588 |
| Cc1c(NC(=O)/C(C#N)=C/c2ccc(Cl)cc2)c(=O)n(-c2ccccc2)n1C | -1.04 |
| CCCC=C(CCC)[C@@H](NS(=O)(=O)c1ccc(Cl)cc1)c1ccccc1 | -0.527 |
| CN(C)CCCNC(=O)[C@@]1(Cc2ccccc2I)c2ccccc2C(=O)N(Cc2ccccc2)[C@H]1c1ccc(CO)cc1 | 0.113 |
| CCOC(=O)C[C@H]1[C@H](OC(=O)c2ccc(-c3ccccc3)cc2)[C@@H](NC(=O)c2ccc3ccccc3c2)c2cc(OCCCO)ccc2N1C(=O)c1ccccc1 | 0.0625 |
| C=C(CCCC)C(=O)CC[C@H](OC(=O)c1cccnc1)c1ccc(CO)o1 | -0.159 |
| COc1ccc(C#Cc2ccc3c(c2)[C@]2(C(=O)N3)[C@H](c3ccc(OCCO)cc3)N3[C@H](c4ccccc4)[C@H](c4ccccc4)OC(=O)[C@H]3[C@@H]2C(=O)O)cc1 | -2.48 |
| COC(=O)[C@@]1(Cc2ccc(F)cc2)[C@H]2c3cc(C(=O)N(C)C)n(CCN4CCOCC4)c3C[C@H]2CN1C(=O)c1ccccc1 | 0.263 |
| CCCC[C@@H]1C[C@H]1[C@@H](NC(=O)c1ccc(C(F)(F)F)cc1)c1ccc(C(=O)OC)cc1 | 0.164 |
| COC(=O)[C@@]1(Cc2ccccc2)[C@@H]2[C@@H](CC(=O)[C@H]2CC(=O)C(=O)N(C)C)CN1C(=O)c1ccccc1 | -0.621 |
